# Screening results deposited in PubChem BioAssay by The Scripps Research Institute Molecular Screening Center.
# NCOA2 inhibitor: inhibition of GAL4-SRC2 driven luciferase reporter, primary screen, SRC2 inhibitor project, cell-based, luminescence; inhibition, % at 9 µM; 370,000 compounds, 0.17% hits; HEK293 GAL4-SRC2 luciferase reporter; AID 651957, 2012; Nuclear receptor coactivator 2 (Homo sapiens), Q15596;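 active = inhibition above the mean inhibition of all tested compounds plus 3 SD, set per campaign, cut at about 52% in these data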;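 note: 0% = DMSO treated cells and 100% = cells given Gossypol at 36 µM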
# NR2F2 inh: NR2F2 transcriptional activity inhibitors, primary screen, cell-based, luciferase reporter, HEK293T, luminescence | COUP transcription factor 2 (Homo sapiens), P24468 | HEK293T NGFI-A luciferase reporter | inhibition, % at 8.6 µM | 370,000 compounds, 0.7% hits;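 active = inhibition above a per-plate cutoff, mean inhibition of test wells between control levels plus 3 SD, cut at about 38% in these data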;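 note: cells cotransfected with COUP-TFII expression vector driving the NGFI-A reporter; 0% = median of COUP-TF2 test wells and 100% = reporter-only cells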
# LRH-1 inv ag: LRH-1 (NR5A2) inverse agonists, primary screen, cell-based, luminescence, HEK293T, StAR-luciferase reporter; 360,000 compounds, 0.13% hits; inhibition, % at 3.6 µM; AID 602396, 2012; LRH-1 transfected, 24 h;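 active = inhibition above the mean inhibition of all tested compounds plus 3 SD, cut at about 73% in these data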;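 note: 0% = DMSO wells and 100% = reporter-only cells lacking LRH-1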
# Target sequence (O00482 whole entry, looked up): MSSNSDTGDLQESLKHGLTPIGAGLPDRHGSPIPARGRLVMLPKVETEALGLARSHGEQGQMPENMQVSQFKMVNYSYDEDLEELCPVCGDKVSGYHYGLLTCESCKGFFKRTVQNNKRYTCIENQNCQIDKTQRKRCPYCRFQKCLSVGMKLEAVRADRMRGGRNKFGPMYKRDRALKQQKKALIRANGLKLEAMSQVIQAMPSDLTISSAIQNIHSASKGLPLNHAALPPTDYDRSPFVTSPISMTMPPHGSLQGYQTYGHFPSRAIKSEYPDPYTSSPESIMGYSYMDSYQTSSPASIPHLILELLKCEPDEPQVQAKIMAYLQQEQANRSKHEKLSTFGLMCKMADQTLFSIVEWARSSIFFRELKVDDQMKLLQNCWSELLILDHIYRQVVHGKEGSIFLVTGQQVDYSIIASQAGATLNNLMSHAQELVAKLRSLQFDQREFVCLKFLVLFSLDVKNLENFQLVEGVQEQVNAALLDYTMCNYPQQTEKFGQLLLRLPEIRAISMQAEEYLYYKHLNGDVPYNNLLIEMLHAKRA
# SRC1 inh: SRC1 coactivator transcriptional activity inhibitors, primary screen, cell-based, luminescence | Nuclear receptor coactivator 1 (Homo sapiens), Q15788 | HEK293 GAL4-SRC1 luciferase reporter | AID 588354, 2011 | inhibition, % at 3.6 µM | 360,000 compounds, 0.12% hits;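 active = inhibition above the campaign mean plus 3 SD, with each screening campaign given its own cutoff, cut at about 60% in these data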;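 note: 0% = DMSO treated cells and 100% = gossypol at 36 µM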
# NCOA3 inh: SRC3 coactivator transcriptional activity inhibitors, primary screen, cell-based, luminescence; HEK293 GAL4-SRC3 luciferase reporter; inhibition, % at 3.6 µM; 360,000 compounds, 0.17% hits;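 active = inhibition above a per-campaign cutoff, the mean of all compounds plus 3 SD, cut at about 60% in these data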;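 note: 0% = DMSO-treated cells and 100% = gossypol-treated cells at 36 µM; higher means less SRC3-driven luciferase light from the GAL4 reporter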
# VP16 Luc counter: Gal4-VP16 luciferase reporter inhibitors, counter-screen for COUP-TFII antagonist project, cell-based, luminescence, HEK293; shares compounds with NR2F2 inh; inhibition, % at 8.5 µM; 2,500 compounds, 25% hits; AID 687007, 2013; in the data active = inhibition above about 13%
# NR2F2 inh conf: NR2F2 transcriptional activity inhibitors, confirmation, cell-based, luciferase reporter, HEK293, triplicate; inhibition, % at 8.5 µM; 2,500 compounds, 45% hits; AID 687008, 2013; HEK293 NGFI-A luciferase reporter, luminescence; shares compounds with NR2F2 inh;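 active = mean inhibition over three repeats above a set limit taken from the earlier primary screen, cut at about 38% in these data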;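 note: 100% = cells given the luciferase reporter alone without the COUP-TF2 vector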
# Numbers without * were called inactive; / = no result shown; ! = not active in a repeat. Hits are enriched below; roughly 0.81% of the tested compounds scored in any of these assays.
SMILES,NCOA2 inhibitor,NR2F2 inh,LRH-1 inv ag,SRC1 inh,NCOA3 inh,VP16 Luc counter,NR2F2 inh conf
COc1ccc(/C=C2\Sc3ccc(C(=O)N4CCN(Cc5ccccc5)CC4)cc3N(C)C2=O)cc1OC,23,71*,32,11,28,6,58*
c1ccc2c(c1)OCC(CNc1ncnc3sccc13)O2 (stereo not drawn),30,78*,42,20,33,-17,58*
COc1ccc(S(=O)(=O)Nc2ccccc2C(N)=O)cc1OC,-20,5,11,-20,12,/,/
COc1cc(CC(=O)OCC(=O)NCCc2ccc(S(N)(=O)=O)cc2)cc(OC)c1OC,9,5,3,0,3,/,/
Cc1ccc(-c2nn3c(C)nnc3s2)cc1NC(=O)c1ccc(-c2cccc(Cl)c2)o1,-33,56*!,-34,2,6,-6,-4
O=C(Nc1ccncc1)c1ccc(Cl)c(S(=O)(=O)N2CCCCC2)c1,14,61*,36,20,8,7,40*
CC(=O)N1CC(C)Sc2ccc(S(=O)(=O)NC(C)c3ccccc3)cc21 (stereo not drawn),6,17,22,-3,23,/,/
COc1ccccc1-n1c(Cc2cccc3ccccc23)nnc1SCC(=O)O,-18,-2,/,/,/,/,/
CCN(CC)c1nc(C=Cc2ccc(N(C)C)cc2)c2nccnc2n1,66*,88*,12,-7,1,-12,-4
O=C(COC(=O)Cn1nnc(-c2ccccc2)n1)Nc1cc(F)ccc1F,6,6,8,-11,4,/,/
O=C(O)c1cccc(S(=O)(=O)Nc2ccccc2Oc2ccccc2)c1,8,-8,11,2,-12,/,/
Cc1nn(C2CCS(=O)(=O)C2)c(Cl)c1/C=C/C(=O)OCC(=O)c1cc(C)n(-c2ccc(F)cc2)c1C (stereo not drawn),15,63*,25,15,16,0,37*
CC(C)c1ccc(CC(=O)N2CCC2(C)C(=O)Nc2cnc3ccccc3c2)cc1 (stereo not drawn),0,45*,-11,-4,3,-3,11
Cc1ccc(-c2cc(C(=O)NN=Cc3ccc(F)cc3)[nH]n2)cc1C,-1,-6,/,/,/,/,/
CCOc1ccc(C2NC(=O)NC(C)=C2C(=O)OCc2ccccc2)cc1 (stereo not drawn),5,4,-10,-2,3,/,/
CCN(CC)S(=O)(=O)c1cc(NC(=O)C(=O)c2c(-c3ccccc3)cc3ccccn23)ccc1C,8,39*,5,1,-2,12,18
Cn1c(=O)oc2cc(S(=O)(=O)NCc3ccncc3)ccc21,24,44*,26,14,-1,-8,-4
CNC(=O)c1cc(Oc2ccc(NC(=O)Nc3ccc(Cl)c(C(F)(F)F)c3)cc2)ccn1,65*,72*,43,32,40,15*,48*
Cc1ccc(OCCCCn2cnc3ccccc32)cc1,-6,-1,12,-3,9,/,/
CCOC(=O)c1c(CN2CCN(CCO)CC2)n(-c2ccccc2)c2cc(Br)c(O)cc12,16,43*,2,-25,-3,2,-4
Cc1cc(=O)n(C)c2ccccc12,-28,-20,7,6,-3,/,/
O=C1CCC[C@H]2Cc3nc4cc5c(cc4cc3C[C@]23CCCN13)OCO5,/,7,/,/,/,/,/
CCCCCn1ccc(=N)cc1,16,37,-7,-7,9,/,/
Cc1ccc(C)c(N2CCN(C(=O)C3CCN(S(=O)(=O)c4c(C)noc4C)CC3)CC2)c1,22,53*,27,18,2,-4,33
O=C(O)c1ccccc1C(=O)Nc1ccc(Oc2ccc3ccccc3c2)cc1,47,66*,30,-4,4,9,7
SMILES,NCOA2 inhibitor,NR2F2 inh,LRH-1 inv ag,SRC1 inh,NCOA3 inh,VP16 Luc counter,NR2F2 inh conf
CCCCCCCn1ccc(=N)cc1,3,80*,79*,23,24,24*,77*
CCCCCCCn1c2c(c(=N)c3c1CCC3)CCCC2,33,79*,84*,44,79*,17*,82*
COc1ccc(C(=O)c2c3ccc([N+](=O)[O-])cc3[n+]([O-])n2CCCC(N)=O)cc1,19,3,32,-7,-14,/,/
O=C(COc1ccc(Cl)cc1)Nc1ccc(N2CCN(C(=O)c3ccco3)CC2)cc1,5,52*,11,12,24,-1,35
CCCN1CCC(NC(=O)Nc2ccc([N+](=O)[O-])cc2)CC1,-7,-9,-7,-37,0,/,/
CC(C)(C)c1ccc(CC(=O)N2CCC2(C)C(=O)Nc2cnc3ccccc3c2)cc1 (stereo not drawn),1,41*,-30,13,4,-5,12
CCCCNC(=O)C1(C)CCCCN1C(=O)c1ccc2c(c1)C(C)(C)CCC2(C)C (stereo not drawn),21,38*,25,25,-12,-4,29
C[n+]1ccc(/C=C/c2cccs2)cc1,-24,6,-2,-2,17,/,/
C#CCN(C[C@@H]1[C@@H](OC(=O)NCC2CCCCC2)[C@@H](OC(=O)NCC2CCCCC2)Cn2c(=O)ccc(=O)n21)S(=O)(=O)c1ccc(C)cc1,31,54*,59,-5,7,45*,57*
CC(=O)N1CCOc2ccc(S(=O)(=O)NCC3CCC(C(=O)Nc4ccc(C)cn4)CC3)cc21 (stereo not drawn),37,39*,37,8,25,9,24
CCCCc1c(-c2ccccc2F)ncn1CCc1ccccc1OC,5,15,-27,/,/,/,/
Cc1cc(C(=O)COC(=O)c2ccccc2O)c(C)n1CC1CCCO1 (stereo not drawn),89*,97*,91*,90*,88*,89*,105*
O=C(CCc1nc2ccccc2c(=O)[nH]1)N1CCN(S(=O)(=O)c2cccc(F)c2)CC1,4,5,-6,-7,6,/,/
CC/C(=N\NC(=O)c1ccc(-c2ccccc2)cc1)C12CC3CC(CC(C3)C1)C2,-25,18,-15,-26,-26,/,/
Cc1cc(NC(=O)c2ccc(Cn3nc(C)c(Br)c3C)o2)no1,2,1,-3,14,11,/,/
O=C(Nc1ccc(N2CCN(c3ncccc3C(F)(F)F)CC2)nc1)c1cccs1,4,52*,17,24,35,5,40*
CCOc1ccc(-c2csc(Cn3c(CN4CCN(C)CC4)nc4ccccc4c3=O)n2)cc1,16,39*,-29,-9,17,-11,7
CC1(C)CC(N2CCCCC2)=CC(=[N+]2CCCCC2)C1,11,67*,56,43,48,9,51*
O=C(c1ccccc1)c1sc(N2CCCCCC2)nc1-c1ccccc1,19,-11,-4,-3,16,/,/
